Common to all, as to test: PBM binding z-score (relative to random genomic background probes); higher = stronger binding; sequences stand for … in GC…GCGATTGACAGCGTAGAATGAAGG
For assay [1], the system named is RARb homodimer (NR concentration 270 nM). An outline of the steps: (§1)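 Random background probes are the reference for binding z-scores. These scores derive from regression-normalized fluorescence on custom Agilent 4×180K protein-binding microarrays incubated 1 h with ligand-free nuclear receptor dimers. Binding was detected with antibodies against each partner (one per run).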

The test system of assay [2] is RARg:RXRa (NR concentration 270 nM, RXRa partner concentration 90 nM). A digest of the protocol:
as §1

The test system of assay [3] is RARg homodimer (NR concentration 270 nM). An outline of the steps:
as §1

Assay [4] has as its system RXRa DBDmut IVT, anti-RXR (DBD mutation: RXRa K156A/R161A, NR concentration 90 nM). A digest of the protocol:
as §1

Assay [5] deals with RXRa homodimer (NR concentration 180 nM). An outline of the steps: as §1
Assay [6] relates to THRa:RXRa (NR concentration 90 nM, RXRa partner concentration 90 nM). An outline of the steps: as §1
Assay [7] concerns THRa homodimer (NR concentration 90 nM). An outline of the steps:
as §1

For assay [8], the system named is VDR homodimer (NR concentration 270 nM). A digest of the protocol: as §1

As for AGAATGAGGTTATTAAGATAAGGGAATTGCGGTC, the PBM binding z-score in assay [1] stood at 0.848; in assay [2], 1.41; in assay [3], 0.946; in assay [4] it was 1.84; in assay [5], 1.8; in assay [6], 1.95. Besides, the PBM binding z-score in assay [7] worked out at 0.273; in assay [8], 0.849.

Turning to TTACTAAGGTGAGCTGAGGTCGTTGATCCAACTC, the PBM binding z-score in assay [1] was found to be 1.96; in assay [2], 1.39; in assay [3] it was 1.38; in assay [4] it was 0.464; in assay [5] it was 1.52; in assay [6], 4.79. Also, the PBM binding z-score in assay [7] is 2.51; in assay [8], 2.32.

For CAAACTAGGTCACCAGAAGGTCAAAGTCCGCATG, the PBM binding z-score in assay [1] was found to be 5.5; in assay [2], 8.08; in assay [3], 7.22; in assay [4], 2.32; in assay [5] it was 6.38; in assay [6] it was 4.35. Further, the PBM binding z-score stood at 2.59 in assay [7] and 3.71 in assay [8].

As for GCAACTGGGGCAAAGCAGGTTACCATAAGGTTGG, the PBM binding z-score was 1.27 in assay [1]; 0.563 in assay [2]; 0.56 in assay [3]; -0.0375 in assay [4]; 0.648 in assay [5]; 2.78 in assay [6]. In addition, the PBM binding z-score is 0.101 in assay [7] and -0.248 in assay [8].

In the case of GCTGCTCGGTCAGGTTGGTCAGCTAACGGGTACG, the PBM binding z-score in assay [1] was 1.53; in assay [2] it was 0.691; in assay [3], 2.11; in assay [4] it was -0.37; in assay [5], -0.405; in assay [6], -0.155. For the same sequence, the PBM binding z-score in assay [7] is -0.287; in assay [8], -0.476.

As for CACACTAGGTCACCGGAAGGTCAAAGTCCGCATG, the PBM binding z-score in assay [1] was 5.83; in assay [2], 8.21; in assay [3], 7.39; in assay [4], 2.24; in assay [5] it was 6.53; in assay [6] it was 4.79. In addition, the PBM binding z-score in assay [7] amounted to 3.54; in assay [8], 3.61.

With GCAGACAGGTGAACCGCAGGTAACTCAGGGTGGC, the PBM binding z-score in assay [1] is 0.366; in assay [2], 1.37; in assay [3], 0.342; in assay [4], -0.635; in assay [5] it was 1.54; in assay [6] it was 1.76. The values for the PBM binding z-score in assay [7] and in assay [8] were -0.376 and -0.237, respectively.

The values above are taken from the supplement of paper PMC6555819.
